# Assay results published in PubChem BioAssay (EPA / NIEHS).
# Active and inactive are the calls of the source. How the source made its calls: active means hit-call score of the fitted dose curve at least 0.9, where 1 is the maximum; inactive means score below 0.9.
# Experiment: IUF_NPC2-5_viability_120hr: Viability Assessment at 120 hours in the Leibniz Research Institute for Environmental Medicine (IUF) Neural Progenitor Cell Migration and Differentiation Assay (NPC2-5) (AID 2284312)
# Procedure: IUF_NPC2-5 is a cell-based, multiplexed assay that uses hNPC, a human primary neural progenitor cells, with measurements taken at 72 or 120 hours after chemical dosing in a 96-well plate. Human neural progenitor cells (hNPC) are generated from human fetal brain cortex at gestational week (GW) 16-19. In the neural progenitor cell migration and differentiation assay (NPC2-5), hNPCs grown as spheres are plated on an extracellular matrix and migrate and differentiate out of the sphere core. The processes radial glia migration, neuronal and oligodendrocyte migration as well as neuronal differentiation, neuronal morphology and oligodendrocyte differentiation are studied using automated phase contrast imaging and automated fluorescence imaging in combination with high content image analysis. In parallel, the cell viability is assessed using an alamar blue viability assay and the cytotoxicity using a lactate dehydrogenase dependent membrane integrity assay.IUF_NPC2-5_viability_120hr is one of 12 assay components measured from the IUF_NPC2-5 assay. It is designed to measure cell viability assessed as mitochondria-dependent reduction of resazurin to resorufin using the alamar blue viability assay. The viability is measured as a fluorescence signal (relative fluorescence unit) in a multiplate reader. Data from the IUF_NPC2-5_viability_120hr component was analyzed at the endpoint IUF-NPC2-5_viability_120hr in the positive analysis fitting direction relative to DMSO as the negative control and baseline of activity. Using a type of viability reporter, gain or loss-of-signal activity can be used to understand viability effects.
# Culture protocol: After the cell expansion period the cells are cultured for up to four weeks in which they are passaged every week as described in 3.6. Between one to three days after passaging spheres at a size of 0.3 mm are picked for the test method. For the assessment of neural progenitor cell migration and differentiation, the spheres are plated on poly-D-lysine/laminin coated 96-well flat bottom plates in differentiation medium (N2) to initiate migration and differentiation. Thereby one 0.3 mm big sphere is plated in the middle of a well. The differentiation medium consists of DMEM and Ham's F12 at a ratio of 3 to 1 supplemented with 1% N2 and 1% penicillin and streptomycin. Within 5 days NPCs radially migrate out of the sphere core and differentiate into radial glia cells (nestin positive), neurons (TUBB3 positive), oligodendrocytes (O4 positive) and astrocytes (GFAP positive). Cultivation during the test method is performed at 37C and 5% CO2 at a ph of 7.2-7.6.Exposure: 0.3 mm big hNPC are plated in the already prepared test conditions. Exposure starts at day 0 of differentiation and is continued over five days of differentiation until the experiment is terminated. Cells are fed with fresh medium at day 3 of differentiation. Therefore, half of the test condition solution (e.g. solvent control or compound dilution) is replaced by freshly prepared test condition solution.Test Method: Migration distance and cytotoxicity is determined after 72 hours based on brightfield images of each well. The assay is terminated by the assessment of cell viability and cytotoxicity as well as cell fixation after 120 h. Immunocytochemistry is performed for Hoechst positive nuclei, TUBB3 positive neurons and O4 positive oligodendrocytes. On the ICC images, migration after 120 hours, neuronal and oligodendrocyte number, neuronal morphology and neuron/oligodendrocyte specific migration is assessed. immunocytochemical staining (ICC) generates an image for each sphere. The plates are scanned using an automated high content imaging device and all nuclei and their positions are determined automatically based on their intensity and size. Images are imported to the Omnisphero software to run the image analysis that measures the following endpoints. The method is set up for 8 test conditions including 7 compound concentrations and one SC. […]
Compound,outcome,AC50
N#Cc1nn(-c2c(Cl)cc(C(F)(F)F)cc2Cl)c(N)c1S(=O)C(F)(F)F (centres undefined),inactive,
CCCCC(CC)COC(=O)c1ccccc1C(=O)OCC(CC)CCCC (centres undefined),inactive,
CCOc1cc(Oc2ccc(C(F)(F)F)cc2Cl)ccc1[N+](=O)[O-],inactive,
CCCCOC(=O)c1ccccc1C(=O)OCCCC,inactive,
CO/C=C(/C(=O)OC)c1ccccc1Oc1cc(Oc2ccccc2C#N)ncn1,inactive,
CCOC(=O)CC(SP(=S)(OC)OC)C(=O)OCC (centres undefined),inactive,
C=CC1(C)OC(=O)N(c2cc(Cl)cc(Cl)c2)C1=O (centres undefined),inactive,
COC(=O)N(OC)c1ccccc1COc1ccn(-c2ccc(Cl)cc2)n1,,1.55 µM (active)
COP(N)(=O)SC (centres undefined),inactive,
Cc1ccc(-c2c(Cl)nc(C#N)n2S(=O)(=O)N(C)C)cc1,,11.7 µM (active)
CN(C)C(=S)SSC(=S)N(C)C,,29.1 µM (active)
CC(C)(C)c1ccc(CSc2cnn(C(C)(C)C)c(=O)c2Cl)cc1,inactive,
COP(=S)(OC)Oc1nc(Cl)c(Cl)cc1Cl,inactive,
CNC(=O)ON=CC(C)(C)SC,inactive,
